# Data taken from PubChem BioAssay AID504862 (Sanford-Burnham Center for Chemical Genomics, 2011).
# This is one part of the list. Values without a mark were called inactive.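 Rule for the calls: active = average inhibition reaching 50% or more with the compound at 20 µM; inactive = the rest.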
# Test system: diaphorase (Clostridium kluyveri)
# Assay: diaphorase inhibitors and chemical oxidizers, confirmation, counter-screen for P. falciparum G6PD inhibitor project, biochemical, fluorescence intensity, 10 µM NADPH (AID 504862);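 note: resorufin red fluorescence formed as diaphorase reduces resazurin using NADPH; 0% = DMSO with enzyme and 100% = DMSO without enzyme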
# Details: diaphorase-coupled resazurin reduction, NADPH 10 uM, at 20 µM, stronger effect = higher value
smiles,measurement,value
O=C1NC(=O)N(c2ccccc2)C(=O)/C1=C/c1ccc([N+](=O)[O-])s1,inhibition,47.3%
